Measured values reported in PubChem BioAssay AID743286 (National Center for Advancing Translational Sciences (NCATS), 2014).
About 340 (31%) of roughly 1,100 compounds were called active. About 40% were inconclusive and are not listed. Not all results are given here. Values without a mark were called inactive. Calls follow the shape of the dose curve; as a rule, active = well fitted inhibition curve with a large enough effect; inconclusive = small, poorly fitted or top-dose-only effect; inactive = flat fitted curve, though single readings scatter.

Target: Phosphatidylinositol 5-phosphate 4-kinase type-2 alpha (Homo sapiens) (UniProt P48426)
Assay: qHTS for Inhibitors of PI5P4K: Confirmation in Primary Assay; also: nearly all actives have a fitted effect of over 65% in size
Settings: PI5P4Kalpha enzyme, ADP-Glo luminescence, 60 min; series mostly up to 76.9 µM; activity change, negative = inhibition: at the top concentration
Method in brief: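 ADP-Glo luminescence end-point quantified ADP produced by PI5P4Kα after 60 min at room temperature with 5 microM ATP. Buffer: HEPES pH 7.4, EGTA, 0.1% CHAPS, 5% DMSO final; compounds added before ATP.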
% is scaled to controls: 0 for no effect and ±100 for the full control effect; potency is read from the fitted curve at half-maximal effect.

Chain of Phosphatidylinositol 5-phosphate 4-kinase type-2 alpha (Homo sapiens) (P48426 whole entry, looked up): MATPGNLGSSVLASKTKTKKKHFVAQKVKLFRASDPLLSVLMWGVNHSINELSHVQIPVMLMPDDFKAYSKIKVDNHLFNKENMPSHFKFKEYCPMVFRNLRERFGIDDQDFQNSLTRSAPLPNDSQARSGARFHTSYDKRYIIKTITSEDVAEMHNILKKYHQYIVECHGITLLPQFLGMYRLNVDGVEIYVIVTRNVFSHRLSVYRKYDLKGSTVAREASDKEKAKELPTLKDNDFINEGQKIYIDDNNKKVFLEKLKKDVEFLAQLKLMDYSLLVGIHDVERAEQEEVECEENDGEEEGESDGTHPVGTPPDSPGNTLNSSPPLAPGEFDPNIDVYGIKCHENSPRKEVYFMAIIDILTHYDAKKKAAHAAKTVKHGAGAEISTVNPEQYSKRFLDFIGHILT

Compound	activity change, negative = inhibition	Potency
O=C(NCCCN1CCOCC1)c1sc2cc([N+](=O)[O-])ccc2c1Cl		14.1 µM (active)
COCc1cc(N2CCCCC2)nc(-c2ccccc2)n1	0.478%	
O=C(c1ccc(OCCN2CCCCC2)cc1)c1c(-c2ccc(O)cc2)sc2cc(O)ccc12	-20.9%	
O=C(NC1CC1)C1=C[C@@H](c2c[nH]c3ccccc23)C[C@@H](OCc2ccc(CO)cc2)O1	-4.48%	
CCCn1c(N)c(N(CCOC)C(=O)c2cc(-c3ccco3)nc3ccccc23)c(=O)[nH]c1=O	-19%	
COc1cccc(CNc2nc(NC(C)C)nc3ccsc23)c1	0.0638%	
COc1cccc(CNS(=O)(=O)c2ccccc2Br)c1OC	-0.448%	
CN(C)C(=S)NCc1ccccc1	0.0461%	
CCOC(=O)C1CCCN(C(=O)c2cc(-c3ccco3)nc3ccccc23)C1 (centres undefined)		3.16 µM (active)
O=C(NC1CC1)c1ccc(NC(=O)C2CCC2)cc1	0.977%	
COC(=O)c1ccc2c(c1)/C(=C/c1cc(Br)c(O)c(Br)c1)C(=O)N2		0.823 µM (active)
CC(=O)c1ccc(NC(=O)c2cnn3ccccc23)cc1		3.55 µM (active)
COc1cc(C(=O)Nc2scc(-c3ccccc3)c2C(=O)O)cc(OC)c1OC		12.6 µM (active)
O=C(c1cccnc1)N(c1cc2sc(=O)oc2c2ccccc12)S(=O)(=O)c1ccccc1	-17.1%	
COc1ccc(C2=NCCn3nc4cc(OC)ccc4c32)cc1	-6.76%	
COc1ccc(Cl)cc1S(=O)(=O)NCCCn1ccnc1	15.4%	
CN(C(=O)c1ccc(Br)o1)C1CCS(=O)(=O)C1 (centres undefined)	6.38%	
FC(F)(F)C1=Nc2cccc3cccc(c23)N1		3.98 µM (active)
COc1cc(Cn2c3ccc(NC(=O)CCc4ccccc4)cc3c(=O)n2C)ccc1F	-2.41%	
Cc1ccc([N+](=O)[O-])cc1NC(=O)CCSc1ccc(Cl)cc1	11.2%	
NC(=O)c1c(NC(=O)c2ccccc2)sc2c1CCC2		25.1 µM (active)
CC(=O)N1CCN(S(=O)(=O)c2cccc(C(=O)Nc3ccc(F)c(F)c3)c2)CC1	1.67%	

Compound	activity change, negative = inhibition	Potency
CC(C)Sc1nc(N2CCOCC2)c2c(c1C#N)CC(C)(C)N(C)C2	-4.58%	
O=C(Nc1cccc(S(=O)(=O)NC2=NCCC2)c1)c1cc(-c2ccco2)nc2ccccc12		2.51 µM (active)
CC1=NN(c2nc(-c3ccc(Cl)cc3)cs2)C(=O)C1		15.8 µM (active)
Cc1oc(-c2ccc(Cl)cc2)cc1C(=O)N1CCC1(C)C(=O)O (centres undefined)	-17.1%	
COc1ccc(N(C(=O)C2CSC(=O)C2)C(C(=O)NC(C)(C)C)c2ccncc2)cc1 (centres undefined)	4.14%	
O=C(Nc1ccc(O)c2c(=O)cc(-c3ccccc3Cl)oc12)c1ccc(Cl)c(Cl)c1	-1.44%	
Cc1cccc2cc(CN(Cc3cccnc3)C(=S)NCCCN(C)C)c(=O)[nH]c12	0.897%	
Cc1nn(-c2ccccc2)c2nc(=O)n(-c3ccccc3)cc12	-3.35%	
Cc1csc(NC(=O)c2cc(-c3ccco3)nc3ccccc23)n1		10 µM (active)
COc1ccc(C(=O)NCCSc2ccccc2)cc1OC	-0.179%	
Cc1sc2ncn(CC(=O)N3CCC(C(N)=O)CC3)c(=O)c2c1S(=O)(=O)N1CC(C)CC(C)C1 (centres undefined)	-2.16%	
CCOC(=O)Nc1ccc2c(CNC(C)c3ccccc3OC)cc(=O)oc2c1 (centres undefined)	-1.24%	
CC1(C(=O)NS(=O)(=O)C2CC2)CCN(C(=O)c2ccccc2F)C1 (centres undefined)	-6.44%	
O=C(Oc1ccc2c(c1)OCO2)c1cc2c(s1)CCC2		2.24 µM (active)
CCC(=O)Oc1ccc(C(=O)Nc2c[nH]c(=O)[nH]c2=O)cc1	-4.14%	
O=C(Cc1ccc(S(=O)(=O)N2CCOCC2)s1)Nc1nc2c(s1)CCCC2		14.1 µM (active)
Nc1nc(Nc2ccccc2)sc1C(=O)c1ccccc1		7.94 µM (active)
Cc1cccc(S(=O)(=O)NC(=O)C2(C)CCN2C(=O)Cc2cc(F)ccc2F)c1 (centres undefined)	-1.58%	
NC(=O)C1CCN(CC(=O)Nc2ccc3c(c2)OCCO3)CC1	-1.63%	
CCCCC1=CC2=CC(=O)C(C)(OC(=O)C3CCCC3)C(=O)C2=CO1 (centres undefined)		15.8 µM (active)
CC(=O)NC(c1cccs1)c1cc([N+](=O)[O-])c2cccnc2c1O (centres undefined)		12.6 µM (active)
CCOC(=O)CSc1nc2ccc(NC(=O)CSc3nnnn3Cc3ccccc3)cc2s1	-28.3%	

Compound	activity change, negative = inhibition	Potency
COc1cc(=O)[nH]c(=O)n1C(=O)Cc1ccccc1	0.157%	
c1ccc(CNc2nc(NCC3CC3)nc3cc(-c4ccccc4)sc23)cc1		12.6 µM (active)
Cc1cc(NC(=O)Nc2ccccc2[N+](=O)[O-])no1	-3.15%	
COc1ccccc1Cc1c(-c2ccco2)nc2c(C)cc(Br)cn12	-11.9%	
COCCn1nnnc1C(c1cc2cc(OC)c(OC)cc2[nH]c1=O)N1CCN(c2ccc(O)cc2)CC1 (centres undefined)	-13.5%	
COc1ccccc1N(CC(=O)NCc1ccco1)S(=O)(=O)c1ccc(C)cc1		15.8 µM (active)
Cc1nnc(-c2ccccc2)nc1N(C)C	-3.17%	
Nc1sc2c(c1C(=O)c1ccccc1)CCCC2	-22.2%	
CCCCCCCCN1C(=O)[C@H](CC(=O)NCc2ccc(C)o2)C[C@@]2(C(=O)OC)CC(C)(C)CC=C12	-22%	
O=C1NN=C2CCCCCC12 (centres undefined)	3.7%	
CCc1nnc(NC(=O)CSc2sc3c(O)cc(=O)[nH]c3c2C#N)s1		12.6 µM (active)
Cc1ccc(C)c(NC(=O)c2ccc3c(c2)N(Cc2ccc(F)cc2)C(=O)CS3=O)c1 (centres undefined)	-0.517%	
Oc1c(C(c2ccccc2)N2CCOCC2)ccc2ccccc12 (centres undefined)		3.98 µM (active)
COc1ccc(N2CSC3=C(C#N)C(c4ccc(OC)c(OC)c4)CC(=O)N3C2)c(OC)c1 (centres undefined)		12.6 µM (active)
CS(=O)(=O)c1ccc(C(=O)Nc2nc(-c3ccco3)c(-c3ccco3)s2)cc1	-27.4%	
COc1cc2nc(COc3ccccc3[N+](=O)[O-])oc(=O)c2cc1OC	-3.94%	
O=C(Nc1ccccc1Cl)c1ccc2nccnc2c1	-5.39%	
Cc1ccc(-c2csc3ncnc(NCCC(=O)O)c23)cc1C		14.1 µM (active)
CN(c1cccc(NC(=O)c2ccc(N(C)S(=O)(=O)c3ccccc3)cc2)c1)S(C)(=O)=O	2.47%	
O=C(Cn1cnc2c(OCc3ccccc3)ncnc21)NCc1nc2ccccc2[nH]1	0.539%	
